Inconclusive results are not listed. The source made the active and inactive calls. Calls come from the whole dose curve; as a rule, active = well fitted curve in the direction sought with a large enough effect; inconclusive = small, poorly fitted or top-dose-only effect, or another doubt; inactive = no such curve, though single readings can be large; an effect the other way counts as inactive or inconclusive.
Key:
[1] = biological target: Rap guanine nucleotide exchange factor 3 (Homo sapiens) (UniProt O95398); assay: Confirmatory qHTS for antagonist of cAMP-regulated guanine nucleotide exchange factor 3 (EPAC1) (AID 1645880); note: nearly all actives have a fitted effect of over 55% in size; note: potency is the fitted concentration of half-maximal effect
Sequence of Rap guanine nucleotide exchange factor 3 (Homo sapiens) (O95398 whole entry, looked up): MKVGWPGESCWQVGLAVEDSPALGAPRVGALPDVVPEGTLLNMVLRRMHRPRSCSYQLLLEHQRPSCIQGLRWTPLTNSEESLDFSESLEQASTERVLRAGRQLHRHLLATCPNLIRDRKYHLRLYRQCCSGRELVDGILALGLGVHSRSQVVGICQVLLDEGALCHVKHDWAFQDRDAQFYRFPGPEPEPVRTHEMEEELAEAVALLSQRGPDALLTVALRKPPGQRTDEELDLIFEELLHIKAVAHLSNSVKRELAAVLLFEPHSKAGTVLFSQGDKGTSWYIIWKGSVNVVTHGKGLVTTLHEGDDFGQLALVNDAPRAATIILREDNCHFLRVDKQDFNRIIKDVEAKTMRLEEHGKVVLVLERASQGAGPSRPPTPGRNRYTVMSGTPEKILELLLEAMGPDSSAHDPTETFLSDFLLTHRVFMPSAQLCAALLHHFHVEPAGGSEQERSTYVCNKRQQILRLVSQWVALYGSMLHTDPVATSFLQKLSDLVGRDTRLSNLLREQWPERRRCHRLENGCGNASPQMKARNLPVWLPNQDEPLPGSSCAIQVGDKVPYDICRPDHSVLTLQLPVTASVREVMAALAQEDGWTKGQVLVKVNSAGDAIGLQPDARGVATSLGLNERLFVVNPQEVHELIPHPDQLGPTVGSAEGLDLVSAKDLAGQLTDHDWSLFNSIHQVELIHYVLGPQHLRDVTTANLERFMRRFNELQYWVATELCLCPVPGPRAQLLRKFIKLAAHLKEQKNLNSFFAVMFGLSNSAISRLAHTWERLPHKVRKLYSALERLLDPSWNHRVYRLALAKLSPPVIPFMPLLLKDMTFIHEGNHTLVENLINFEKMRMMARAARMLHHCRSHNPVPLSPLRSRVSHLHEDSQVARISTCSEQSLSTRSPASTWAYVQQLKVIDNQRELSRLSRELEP
Summary of the method: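 Released BODIPY-GDP fluoresces less than Rap1-bound BODIPY-GDP; the signal is followed at 480/540 nm at 5-min intervals over 30 min, after 5 min at room temperature. Reactions contain 100 nM EPAC1, 250 nM RAP1B-BODIPY-GDP and 50 uM GDP; results are normalized to ATA and DMSO.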

[2] = biological target: Rap guanine nucleotide exchange factor 3 (Homo sapiens) (UniProt O95398); assay: Confirmatory qHTS for agonist of cAMP-regulated guanine nucleotide exchange factor 3 (EPAC1) (AID 1645881); note: nearly all actives have a fitted effect of over 75% in size; note: potency is the fitted concentration of half-maximal effect;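 for activation: EPAC1 catalysed release of BODIPY-GDP from Rap1B seen as fluorescence loss; 100% = effect of cAMP agonist control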
[3] = biological target: Rap guanine nucleotide exchange factor 4 (Homo sapiens) (UniProt Q8WZA2); assay: Confirmatory qHTS for agonist of cAMP-regulated guanine nucleotide exchange factor 4 (EPAC2) (AID 1645884);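 note: nucleotide exchange releases bodipy-GDP from Rap1 and this lowers its fluorescence; nearly all actives have a fitted effect of over 65% in size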; note: potency is the fitted concentration of half-maximal effect; for activation: % is set by controls: 0 for no effect and ±100 for the full control effect
Sequence of Rap guanine nucleotide exchange factor 4 (Homo sapiens) (Q8WZA2 whole entry, looked up): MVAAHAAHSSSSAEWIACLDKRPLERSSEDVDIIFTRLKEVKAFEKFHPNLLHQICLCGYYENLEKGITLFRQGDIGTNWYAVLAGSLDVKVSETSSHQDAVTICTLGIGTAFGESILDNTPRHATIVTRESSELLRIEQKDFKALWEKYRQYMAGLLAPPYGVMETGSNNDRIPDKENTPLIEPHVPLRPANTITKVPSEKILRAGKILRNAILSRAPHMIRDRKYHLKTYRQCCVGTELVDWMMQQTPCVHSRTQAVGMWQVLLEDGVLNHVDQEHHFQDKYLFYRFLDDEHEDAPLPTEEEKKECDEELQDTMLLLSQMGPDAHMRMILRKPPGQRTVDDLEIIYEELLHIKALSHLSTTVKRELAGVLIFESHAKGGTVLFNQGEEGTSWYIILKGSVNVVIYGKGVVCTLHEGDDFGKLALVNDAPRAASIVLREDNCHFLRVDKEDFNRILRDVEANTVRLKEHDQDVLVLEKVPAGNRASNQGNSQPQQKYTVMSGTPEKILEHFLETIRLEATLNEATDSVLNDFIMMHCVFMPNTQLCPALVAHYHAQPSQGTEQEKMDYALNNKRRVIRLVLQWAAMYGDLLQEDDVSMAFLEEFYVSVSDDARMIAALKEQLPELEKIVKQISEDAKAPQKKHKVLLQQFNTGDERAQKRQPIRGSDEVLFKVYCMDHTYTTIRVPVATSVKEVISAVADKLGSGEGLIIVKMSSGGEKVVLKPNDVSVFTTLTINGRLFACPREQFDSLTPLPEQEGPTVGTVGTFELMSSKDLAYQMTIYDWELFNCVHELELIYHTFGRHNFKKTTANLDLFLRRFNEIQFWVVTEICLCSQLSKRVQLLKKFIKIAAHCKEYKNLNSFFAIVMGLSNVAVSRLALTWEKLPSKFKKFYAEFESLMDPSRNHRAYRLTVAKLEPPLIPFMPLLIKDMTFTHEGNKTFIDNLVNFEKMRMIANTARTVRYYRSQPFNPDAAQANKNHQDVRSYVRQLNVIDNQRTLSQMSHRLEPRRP

[4] = biological target: Rap guanine nucleotide exchange factor 4 (Homo sapiens) (UniProt Q8WZA2); assay: Confirmatory qHTS for antagonist of cAMP-regulated guanine nucleotide exchange factor 4 (EPAC2) (AID 1645885); note: nearly all actives have a fitted effect of over 25% in size; note: potency is the fitted concentration of half-maximal effect; for activity change, negative = inhibition: % is set by controls: 0 for no effect and ±100 for the full control effect
[5] = biological target: Rap guanine nucleotide exchange factor 3 (Homo sapiens) (UniProt O95398); assay: Counterscreen qHTS for antagonist of cAMP-regulated guanine nucleotide exchange factor 3 (EPAC1) (AID 1645888); note: % of control where 0% means no effect
Summary of the method: (§1)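 Measured: fluorescence of BODIPY-GDP bound to Rap1B, which falls as exchange proceeds. Conditions include 50 uM competing GDP, 5 and 30 min reads, and a later cAMP challenge for antagonist detection.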

[6] = biological target: Rap guanine nucleotide exchange factor 3 (Homo sapiens) (UniProt O95398); assay: Counterscreen qHTS for agonist of cAMP-regulated guanine nucleotide exchange factor 3 (EPAC1) (AID 1645889); note: nearly all actives have a fitted effect of over 40% in size; note: potency is the fitted concentration of half-maximal effect; for activation: % of control where 0% means no effect
Summary of the method: as §1

O=C(Cc1ccccc1)O/N=C1\CCCc2ccccc21
inactive: Potency [1] | Potency [2] | Potency [3] | Potency [4] | Potency [5] | Potency [6]

Cc1ccc(Cn2c(SCC(=O)N/N=C/c3ccc(C)o3)nc3ccccc32)cc1
active: Potency [1] 47.8 µM
inactive: Potency [2] | Potency [3] | Potency [4] | Potency [5] | Potency [6]

Cc1ccc(CNC(=O)C(=O)NCCC2CCCCN2S(=O)(=O)c2cccs2)cc1 (configuration not stated)
inactive: Potency [1] | Potency [2] | activation [3] -1.43% [at 17.1 µM, percent relative to cAMP agonist control] | Potency [4] | activity change, negative = inhibition [5] -26.3% [at 30.8 µM] | activation [6] 20.6% [at 30.8 µM]

O=C(COc1ccccc1Br)NCCC1=CCCCC1
inactive: Potency [1] | Potency [2] | activation [3] 11.2% [at 17.1 µM, percent relative to cAMP agonist control] | Potency [4] | activity change, negative = inhibition [5] -17.9% [at 30.8 µM] | activation [6] 20.5% [at 30.8 µM]

Cc1ccc2nc(-c3ccccc3)c(Cc3ccccc3C(F)(F)F)n2c1
inactive: Potency [1] | Potency [2] | Potency [3] | Potency [4] | Potency [5] | Potency [6]

CC1(C(=O)NS(=O)(=O)c2ccc3ccccc3c2)CCN1C(=O)C1(c2ccc(Cl)cc2)CCC1 (configuration not stated)
active: Potency [1] 37.9 µM
inactive: Potency [2] | Potency [3] | Potency [4] | Potency [5] | Potency [6]

N#Cc1c(-c2ccccc2)nc(SCC(=O)Nc2ccc(OC(F)(F)Cl)cc2)[nH]c1=O
active: Potency [1] 67.5 µM | Potency [4] 12 µM
inactive: Potency [2] | Potency [3] | Potency [5] | Potency [6]

CCCc1cc2c(cc1N(C)S(=O)(=O)c1ccccc1)OCO2
inactive: Potency [1] | Potency [2] | Potency [3] | Potency [4] | Potency [5] | Potency [6]

C=CCc1ccccc1Oc1cc(OC)nc(N)n1
inactive: Potency [1] | Potency [2] | activation [3] -1.65% [at 17.1 µM, percent relative to cAMP agonist control] | Potency [4] | activity change, negative = inhibition [5] -22.4% [at 30.8 µM] | activation [6] -1.76% [at 30.8 µM]

COc1ccc(CC(=O)Nc2nc(-c3cccnc3)cs2)cc1
inactive: Potency [1] | Potency [2] | activation [3] 15.1% [at 17.1 µM, percent relative to cAMP agonist control] | Potency [4] | activity change, negative = inhibition [5] -4.63% [at 30.8 µM] | activation [6] -9.76% [at 30.8 µM]

O=C(CSCC(=O)N1CCOCC1)Nc1nc(-c2ccccc2)cs1
active: Potency [4] 84.9 µM
inactive: Potency [1] | Potency [2] | Potency [3] | Potency [5] | Potency [6]

CCCCC(Sc1nc2cc3c(cc2c(=O)n1CCCC(=O)NCc1ccc2c(c1)OCO2)OCO3)C(=O)OCC (configuration not stated)
inactive: Potency [1] | Potency [2] | Potency [3] | outcome [4] inactive [at 12.7 µM] | Potency [5] | Potency [6]

CC[C@@]1(c2ccccc2OC)ON(c2ccccc2C(F)(F)F)C1=O
inactive: Potency [1] | Potency [2] | Potency [3] | Potency [4] | Potency [5] | Potency [6]

CC1Cc2cc(C(=O)O)ccc2O1 (configuration not stated)
inactive: Potency [1] | Potency [2] | Potency [3] | Potency [4] | Potency [5] | Potency [6]

Cc1nc2cc(NC(=O)CCS(=O)(=O)c3ccccc3)ccc2s1
inactive: Potency [1] | Potency [2] | activation [3] -6.47% [at 17.1 µM, percent relative to cAMP agonist control] | Potency [4] | activity change, negative = inhibition [5] -11.5% [at 30.8 µM] | activation [6] 14.1% [at 30.8 µM]

Cn1c(Cc2cccs2)nnc1SCc1nc2ccccc2[nH]1
inactive: Potency [1] | Potency [2] | activation [3] 2.48% [at 17.1 µM, percent relative to cAMP agonist control] | Potency [4] | activity change, negative = inhibition [5] -1.2% [at 30.8 µM] | activation [6] 30.7% [at 30.8 µM]

COc1ccc(-c2cc(C(F)(F)F)nc(SCC(=O)NCCc3ccccc3)n2)cc1OC
inactive: Potency [1] | Potency [2] | Potency [3] | Potency [4] | Potency [5] | Potency [6]

Cc1ccc(S(=O)(=O)N2CCN(C(=O)CC(C)n3nc(C)c(Cl)c3C)CC2)cc1 (configuration not stated)
inactive: Potency [1] | Potency [2] | activation [3] 1.58% [at 17.1 µM, percent relative to cAMP agonist control] | Potency [4] | activity change, negative = inhibition [5] 13.5% [at 30.8 µM] | activation [6] 6.22% [at 30.8 µM]

CCCCn1c(N)c(N(CC(C)C)C(=O)C2CCN(S(=O)(=O)c3ccc(C)c(C)c3)CC2)c(=O)[nH]c1=O
inactive: Potency [1] | Potency [2] | Potency [3] | Potency [4] | Potency [5] | Potency [6]

CCN(CC)c1nc(SCC(=O)O)nc(N(CC)CC)n1
active: Potency [4] 12 µM
inactive: Potency [1] | Potency [2] | Potency [3] | Potency [5] | Potency [6]

Cc1ccc(C(=O)O/N=C(\c2ccccc2)c2cccnc2)cc1
inactive: Potency [1] | Potency [2] | activation [3] -3.55% [at 17.1 µM, percent relative to cAMP agonist control] | Potency [4] | activity change, negative = inhibition [5] 3.07% [at 30.8 µM] | activation [6] 8.08% [at 30.8 µM]

Cn1cc([C@]2(O)C(=O)Nc3ccccc32)c2ccccc21
inactive: Potency [1] | Potency [2] | activation [3] 0.506% [at 17.1 µM, percent relative to cAMP agonist control] | Potency [4] | activity change, negative = inhibition [5] -2.77% [at 30.8 µM] | activation [6] 2.4% [at 30.8 µM]

Nc1c(-c2nc(-c3cccs3)no2)nnn1-c1cccc(Cl)c1
inactive: Potency [1] | Potency [2] | Potency [3] | outcome [4] inactive [at 12.7 µM] | Potency [5] | Potency [6]

CCCn1c(N)c(C(=O)CSc2n[nH]c(-c3ccc(C)cc3)n2)c(=O)[nH]c1=O
inactive: Potency [1] | Potency [2] | Potency [3] | Potency [4] | Potency [5] | Potency [6]

O/C=c1\ccc2cccc3nc(C(F)(F)F)nc1c23
active: Potency [2] 100 µM | Potency [3] 100 µM | Potency [6] 39.8 µM
inactive: Potency [1] | Potency [4] | Potency [5]

CCC(=O)Nc1ccc(C(=O)NNC(=O)c2ccc([N+](=O)[O-])cc2)cc1
inactive: Potency [1] | Potency [2] | Potency [3] | Potency [4] | Potency [5] | Potency [6]

CCOC(=O)c1ccc(-c2ccc(/C=C(\C#N)C(=O)Nc3c(C)cccc3Cl)o2)cc1
inactive: Potency [2] | Potency [3] | Potency [4] | Potency [5] | Potency [6]
active: Potency [1] 75.7 µM

CC1CC(C)CN(c2nc3c(c(=O)n(C)c(=O)n3C)n2CCSc2ncccn2)C1 (configuration not stated)
inactive: Potency [1] | Potency [2] | activation [3] 0.98% [at 17.1 µM, percent relative to cAMP agonist control] | Potency [4] | activity change, negative = inhibition [5] 1.05% [at 30.8 µM] | activation [6] 6.66% [at 30.8 µM]

COC(=O)c1cc2sc(Cl)cc2n1Cc1c(C)cc(C)cc1C
inactive: Potency [1] | Potency [2] | Potency [3] | Potency [4] | Potency [5] | Potency [6]

O=C(OCc1c(-c2ccccc2)ncc2ccccc12)c1ccccc1C(F)(F)F
inactive: Potency [1] | Potency [2] | Potency [3] | Potency [4] | Potency [5] | Potency [6]

COn1c(-c2ccc(Cl)cc2Cl)nc2ncccc21
inactive: Potency [1] | Potency [2] | Potency [3] | Potency [5] | Potency [6]
active: Potency [4] 84.9 µM

COc1cc(CCc2ccccc2)c(C(=O)O)c(O)c1CC=C(C)C
active: Potency [1] 42.6 µM
inactive: Potency [2] | Potency [3] | Potency [4] | Potency [5] | Potency [6]

CCOc1ccc(NC(=O)CN(C)C(=O)c2cc3c(s2)CCC3)cc1OCC
inactive: Potency [2] | Potency [3] | Potency [4] | Potency [5] | Potency [6]
active: Potency [1] 37.9 µM

Cc1nn(CCc2nc(-c3ccco3)cs2)c2[nH]c(=O)cc(C(F)(F)F)c12
inactive: Potency [1] | Potency [2] | Potency [3] | Potency [4] | Potency [5] | Potency [6]

Cc1ccc(/C=C/C(=O)c2ccccc(=O)c2O)c(C)c1
active: Potency [1] 44.7 µM
inactive: Potency [2] | activation [3] 1.7% [at 17.1 µM, percent relative to cAMP agonist control] | Potency [4] | activity change, negative = inhibition [5] 12.3% [at 30.8 µM] | activation [6] 23.8% [at 30.8 µM]

C=CCN(CC=C)Cc1cc(=O)oc2ccc3ccccc3c12
inactive: Potency [1] | Potency [2] | activation [3] -1.79% [at 17.1 µM, percent relative to cAMP agonist control] | Potency [4] | activity change, negative = inhibition [5] -12.3% [at 30.8 µM] | activation [6] 4.33% [at 30.8 µM]

N#C/C(=C/c1ccc(N2CCOCC2)o1)c1nc2ccccc2[nH]1
active: Potency [2] 112 µM | Potency [3] 89.1 µM | Potency [4] 42.6 µM | Potency [6] 63.1 µM
inactive: Potency [1] | Potency [5]

CCOc1cc(-c2nnc(NC(=O)C3=COCCO3)o2)cc(OCC)c1OCC
inactive: Potency [1] | Potency [2] | activation [3] -6.21% [at 17.1 µM, percent relative to cAMP agonist control] | Potency [4] | activity change, negative = inhibition [5] 3.19% [at 30.8 µM] | activation [6] 5.03% [at 30.8 µM]

COc1ccc(-c2c(-c3ccccc3OC)oc3ccccc23)cc1F
active: Potency [4] 6.75 µM
inactive: Potency [1] | Potency [2] | Potency [3] | Potency [5] | Potency [6]

O=C(CCCc1ccccc1)NCc1cn2ccsc2n1
inactive: Potency [1] | Potency [2] | Potency [3] | Potency [4] | Potency [5] | Potency [6]

CCC/C(=C1/c2ccccc2C(=O)N1c1ccccc1)c1cnc(OC)nc1
active: Potency [4] 37.9 µM
inactive: Potency [1] | Potency [2] | Potency [3] | Potency [5] | Potency [6]

CC(/C=C1\SC(=S)N(NS(=O)(=O)c2ccccc2)C1=O)=C\c1ccccc1
inactive: Potency [2] | activation [3] 7.93% [at 17.1 µM, percent relative to cAMP agonist control] | Potency [4] | activity change, negative = inhibition [5] -10.4% [at 30.8 µM] | activation [6] 7.68% [at 30.8 µM]
active: Potency [1] 22.4 µM
